Laboratory results as given in PubChem BioAssay (NCATS).
Results filed as inconclusive are left out. Unmarked numbers belong to inactive results. Activity calls are given as the source filed them. Calls follow the shape of the dose curve; as a rule, active = well fitted inhibition curve with a large enough effect; inconclusive = small, poorly fitted or top-dose-only effect; inactive = flat fitted curve, though single readings scatter.

Test: P-glycoprotein substrates identified in KB-8-5-11 adenocarcinoma cell line, qHTS therapeutic library screen (AID 1346987); also: nearly all actives have a fitted effect of over 65% in size
Conditions: KB-8-5-11 (P-gp overexpressing) viability, CellTiter-Glo, 72 h; series mostly up to 44.5 µM; activity change, negative = cytotoxicity: at the top concentration
Summary of the method: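 KB-8-5-11: colchicine-selected sub-line of KB-3-1 over-expressing P-gp; assay medium lacked colchicine. 72 h drug exposure at 37 degree C, CellTiter-Glo.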
% is scaled to controls: 0 for no effect and ±100 for the full control effect; potency is read from the fitted curve at half-maximal effect.

| SMILES | activity change, negative = cytotoxicity | outcome | Potency |
| --- | --- | --- | --- |
| CC(C)Oc1ccc(-c2cnc3c(-c4ccnc5ccccc45)cnn3c2)cc1 | -14.7% | – | – |
| CC[C@@H](Nc1c(Nc2cccc(C(=O)N(C)C)c2O)c(=O)c1=O)c1cc(C(C)C)co1 | 6.94% | – | – |
| CC(=O)OC/C(=C/C(=O)O)CC[C@@H]1C(C=O)=CC[C@@H]2C(C)(C)CCC[C@@]12C | -8.98% | – | – |
| O=c1[nH]cnc2c([C@@H]3N[C@H](CO)[C@@H](O)[C@H]3O)c[nH]c12 | – | inactive | – |
| N#Cc1cc(C2=Nc3ccc(Br)cc3NC(=O)C2)ccn1 | 9.82% | – | – |
| Cn1c(CO)c(-c2ccccc2)c2cc([N+](=O)[O-])ccc21 | -15.4% | – | – |
| CC(=O)O[C@@H]1[C@@H](OC(C)=O)[C@H](C)O[C@@H](O[C@H]2[C@@H]3C=CO[C@@H](O[C@@H]4O[C@H](CO)[C@@H](O)[C@H](O)[C@H]4O)[C@@H]3[C@@]3(CO)O[C@@H]23)[C@@H]1OC(=O)/C=C/c1ccccc1 | 4.61% [at 17.3 µM] | – | – |
| CC(C)=CCC[C@](C)(O[C@@H]1O[C@H](CO[C@@H]2OC[C@@H](O)[C@H](O)[C@H]2O)[C@@H](O)[C@H](O)[C@H]1O)[C@H]1CC[C@]2(C)[C@@H]1[C@H](O)C[C@@H]1[C@@]3(C)CC[C@H](O[C@@H]4O[C@H](CO)[C@@H](O)[C@H](O)[C@H]4O)C(C)(C)[C@@H]3CC[C@]12C | 4.28% [at 17.3 µM] | – | – |
| CC(=O)OC1CC2(C)C(CCC(C)C23Cc2c(O)cc(CO)c(C=O)c2O3)C(C)(C)C1O (stereo unspecified) | -15.3% [at 17.3 µM] | – | – |
| c1ccc(-c2cnn3cc(-c4ccc(OCCN5CCOCC5)cc4)cnc23)cc1 | – | – | 1.64 µM (active) |
| O=C(NCCN1CCN(c2cccc3ccc(O)cc23)CC1)c1ccc(F)cc1 | -20.3% | – | – |
| C/C=C(/C)C(=O)O[C@@H]1C[C@@H](OC(=O)CC(C)C)C2(C)C3C(=O)C=C(C)C2C3C1(C)C (stereo partly specified) | -21% [at 17.3 µM] | – | – |
| CCOc1ccc(-n2c([C@@H](C)N(Cc3cccnc3)C(=O)Cc3ccc(OC(F)(F)F)cc3)nc3ncccc3c2=O)cc1 | -7.56% | – | – |
| CC(C)CCNC(=O)[C@H](CC(C)C)NC(=O)[C@H]1O[C@@H]1C(=O)O | 2.03% | – | – |
| O=C(NCCN1CCOCC1)c1cc2c(Oc3ccc(NC(=O)C4(C(=O)Nc5ccc(F)cc5)CC4)cc3)ccnc2[nH]1 | -5.72% | – | – |
| Cc1ccc(C)c(NS(=O)(=O)c2cc(C(=O)Nc3ccccc3-c3ccccc3)ccc2C)c1 | – | – | 16.4 µM (active) |
| C=CS(=O)(=O)O | 15.8% | – | – |
| CCNC(=O)Nc1ccc(-c2nc3c(c(N4CCOCC4C)n2)CCN(C2COC2)C3)cc1 (stereo unspecified) | – | – | 1.84 µM (active) |
| OC[C@H]1O[C@@H](OC/C=C/c2ccc(O)cc2)[C@H](O)[C@@H](O)[C@@H]1O | -5.86% | – | – |
| Cc1cc(OCCCS(C)(=O)=O)cc(C)c1-c1cccc(COc2ccc(C3=CC(=O)NS3=O)cc2)c1 (stereo unspecified) | -17.9% | – | – |
| CCCn1cc2c(nc(NC(=O)Nc3ccc(OC)cc3)n3nc(-c4ccco4)nc23)n1 | 3.1% | – | – |
| CN(C)CCN(Cc1ccccc1)C(=O)c1cc(-c2ccc(F)cc2)n2nc(C(C)(C)C)cc2n1 | – | – | 20.6 µM (active) |
| O=c1nc(-c2ccccn2)sc2ccccc12 | -4.86% | – | – |
| Cc1ccc(N2CCN(CCC3NC(=O)c4ccccc43)CC2)cc1C (stereo unspecified) | -19.6% | – | – |
| C=C1/C(=C/C=C2\CCC[C@]3(C)[C@@H]([C@H](C)CC[C@@H](O)C(C)(C)O)CC[C@@H]23)C[C@@H](O)C[C@@H]1O | -35.8% | – | – |
| O=C(Nc1ccc(-c2ccnc(Nc3ccc(N4CCOCC4)cc3)n2)cc1)C1CCCN1 (stereo unspecified) | – | – | 14.6 µM (active) |
